Screening data: PubChem BioAssay, The Scripps Research Institute Molecular Screening Center
MITF inh – blocks human microphthalmia-associated transcription factor; O75030; AlphaScreen MITF homodimerization, bead proximity signal; inhibition, % at 2.6 µM; 650,000 compounds, 0.91% hits; in the data active means inhibition above about 50%;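 further: 0% = vehicle wells with protein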
TEAD-YAP inh – TEAD-YAP interaction inhibition; inhibition, % at 9.12 µM; 640,000 compounds, 1.4% hits; HEK-TIYL cells, TEAD-Gal4/YAP UAS-luciferase luminescence; in the data active means inhibition above about 32%;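 further: 0% = median of test compound wells and 100% = reference inhibitor wells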
FBW7 act – activators of human E3 ligase FBW7; Q969H0; AlphaScreen FBW7–phospho-cyclin E peptide binding, activator screen; normalized activity (activation), % at 26.1 µM; 650,000 compounds, 0.13% hits; AID 1259310; in the data active means normalized activity above about 1.9%;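 further: purified mutant Fbw7 with reduced substrate affinity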
GPR151 ag – human GPR151 activation; Q8TDV0; PathHunter beta-arrestin GPR151 cells, luminescence; activation, % at 11.2 µM; 650,000 compounds, 1% hits; in the data active means activation above about 4.9%;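 further: 0% = median of compound wells and 100% = cells with positive control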
Target sequence (Q8TDV0 whole entry, looked up): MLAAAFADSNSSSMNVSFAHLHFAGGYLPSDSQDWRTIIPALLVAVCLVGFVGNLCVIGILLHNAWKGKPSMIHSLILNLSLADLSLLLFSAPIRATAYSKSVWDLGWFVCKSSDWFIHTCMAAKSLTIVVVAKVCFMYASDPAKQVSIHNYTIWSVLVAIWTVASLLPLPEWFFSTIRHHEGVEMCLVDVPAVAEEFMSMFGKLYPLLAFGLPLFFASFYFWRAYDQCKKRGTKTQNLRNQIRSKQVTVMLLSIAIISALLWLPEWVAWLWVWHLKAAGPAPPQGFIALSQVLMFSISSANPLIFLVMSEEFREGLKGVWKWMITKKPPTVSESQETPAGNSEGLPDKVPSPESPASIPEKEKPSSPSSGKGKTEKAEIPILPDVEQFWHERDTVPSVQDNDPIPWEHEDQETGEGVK
Starred values were filed as active, the others as inactive; ! = not active in a repeat. Only some compounds are listed: those with a hit (about 3.5% of all), similar ones and a draw of the others.

SMILES	MITF inh	TEAD-YAP inh	FBW7 act	GPR151 ag
COc1ccc(OC)c(C2C=C(c3cccnc3)Nc3ncnn32)c1 (stereo unspecified)	-4.0	22.2	0.0	-0.6
COc1ccc(/C=C2\SC(=O)NC2=Nc2ccccc2)c(OC)c1	13.1	47.2*	-0.2	1.6
CCN(/C=C1\C(=O)N(c2ccccc2)N=C1C)CC	-6.5	2.0	-0.4	0.8
CCOc1ccc(CCNC(=O)c2cc([N+](=O)[O-])ccc2Cl)cc1OCC	15.6	39.0*	0.6	0.0
CC(C)(C)c1ccc(C(=O)Nc2ccc(S(=O)(=O)N3CCCCC3c3cccnc3)cc2)cc1 (stereo unspecified)	-8.1	42.6*	0.0	-1.2
CCCCCCC(=O)N/N=C/c1ccc(C)cc1	0.6	6.8	0.1	1.5
COc1ccc(C(=O)Nc2cccc(Oc3ccc4c(c3)C(=O)N(c3ccc(OC)cc3)C4=O)c2)cc1	-1.2	7.4	0.1	-1.2
Cc1nc(N)sc1C(=O)N/N=C/c1c(Cl)ccc(Cl)c1Cl	15.3	8.5	2.5*	1.1
O=C(Nc1ccc(S(=O)(=O)Nc2ncccn2)cc1)c1cc(F)c(F)c(F)c1F	2.1	-0.6	0.0	1.3
COc1ccc2c(c1)c(=O)oc1cc(OCC(=O)N(C)c3ccccc3)ccc12	52.1*	-0.1	0.8	-0.2
Cc1cccc(N(C)S(=O)(=O)c2cc(Br)cnc2N)c1	4.7	-0.7	0.0	-0.2
COc1ccc(-c2n[nH]c(C)c2-c2ccccc2)c(O)c1C	-8.0	-4.7	-0.3	1.5
Cc1nn(C)c(C(=O)Nc2cccnc2Cl)c1[N+](=O)[O-]	0.2	2.0	0.1	-0.3
N#Cc1ccc(Oc2ccc(N3C(=O)C4C5C=CC(C5)C4C3=O)cc2)cc1C#N (stereo unspecified)	18.9	40.4*	1.6	0.1
COc1cccc(/C=C2\SC(=S)N(CCCCCC(=O)O)C2=O)c1	13.4	65.7*	0.2	-0.9
COCCCNC(=O)CN(c1ccccc1)S(=O)(=O)c1ccc(F)cc1	8.4	9.8	0.0	0.0
O=C(N/N=C\c1cccc([N+](=O)[O-])c1)c1ccc(O)cc1	-24.1	1.9	-0.1	-0.6
Cn1c(-c2cccc([N+](=O)[O-])c2)cnc1NCc1cccc([N+](=O)[O-])c1	37.6	7.5	-0.3	-1.0
CCO/C=C1\C(=O)N(c2c(Cl)cccc2Cl)c2cc(C=O)ccc21	7.8	7.0	0.0	-0.1
CCOc1ccc2ccccc2c1/C=N/NC(N)=S	-16.7	40.3*	-0.1	-0.9
Cc1cccc(C(=O)Nc2c(C(=O)N3CCCCC3)cnn2-c2ccccc2)c1	6.2	13.3	0.1	1.8
CCOc1ccc(N(C(C)=O)C2=C(N3CCN(C)CC3)C(=O)c3ccccc3C2=O)cc1	9.2	90.1*	-0.2	-3.7
CCCOc1ccc(/C=N/NC=O)c(O)c1	-19.7	-7.9	-0.2	-0.8
c1ccc(-c2nc3ccc(Cc4ccc5nc(-c6ccccn6)[nH]c5c4)cc3[nH]2)nc1	27.2	34.2*	-0.2	0.1
COc1ccc(Cl)c2sc(NC(=O)c3ccco3)nc12	0.2	4.5	2.1*	2.6
SMILES	MITF inh	TEAD-YAP inh	FBW7 act	GPR151 ag
COc1ccccc1-n1c(C)cc(/C=C2/C(=N)N3C=CSC3=NC2=O)c1C	6.7	94.3*	0.3	0.4
CCCOc1ccc2oc(=O)c3c(c2c1)CCCN3C(=O)CN1CCN(C)CC1	2.0	15.8	0.1	3.3
COc1cccc(C(=O)NC(=S)Nc2ccc(N3CCOCC3)cc2)c1	2.9	-2.9	0.0	-0.9
CCOc1ccc(Cl)cc1C1C2=C(CC(C)(C)CC2=O)N(C)C2=C1C(=O)CC(C)(C)C2	12.4	4.2	0.2	-0.1
CCCCN(CCCC)c1nc(N)ncc1[N+](=O)[O-]	3.4	34.3*	0.0	1.0
COc1cccc2c1OC(c1cccc(Cl)c1)N1N=C(c3ccc(C)o3)CC21 (stereo unspecified)	5.2	40.6*	0.1	-1.2
CCN(CC)C(=O)c1c(NC(=O)c2cccs2)sc2c1CCC2	18.1	35.9*	0.1	0.0
Cc1ccc(CNc2nc3ccccc3n2C)cc1	19.4	74.9*	0.9	-7.9
O=C(C1CCN(S(=O)(=O)c2ccc(F)cc2)CC1)N1CCCCC1	-8.1	6.7	0.3	-0.2
COc1ccc(-c2cc(C(=O)Nc3cccc(O)c3)no2)cc1	0.7	90.3*	0.0	-5.3
Cc1ccc(NC(=O)c2ccc3c(c2)N(CC(=O)NC2CCCC2)C(=O)C(C)(C)O3)cc1	17.2	-12.2	0.0	-0.3
CSC1=NC(=Nc2ccccc2C)C2(CCC(C(C)(C)C)CC2)N1c1ccc(NC(C)=O)cc1 (stereo unspecified)	9.0	-2.1	-0.2	-0.6
CCN(CC)C(=O)CN(c1cc(C)cc(C)c1)S(=O)(=O)c1ccccc1	4.0	4.3	-0.1	0.2
CCCNc1nc(-c2ccc(C(N)=O)cc2)nc2c1ncn2-c1ccccc1	-7.0	52.2*	0.0	1.1
COc1ccc(OC)c(CNc2ncc(-c3cccc(Br)c3)n2C)c1	24.6	43.0*	-0.3	-0.2
CCOc1ccc(/C=C2/SC(=S)N(CC(=O)O)C2=O)c(OCC)c1	2.1	-3.3	-0.1	-1.3
CC(=O)N(C1=C(N2CCOCC2)C(=O)c2ccccc2C1=O)c1ccc(Cl)c(Cl)c1	117.2*	39.5*	-0.4	-3.3
Cc1noc(/C=C/N(C)C)c1S(=O)(=O)N(C)Cc1ccc2c(c1)OCO2	15.3	3.8	0.7	-0.8
Cc1cc(C(=O)CSc2nc(N)cc(=O)[nH]2)ccc1F	-12.8	-13.9	-0.3	-1.1
CCOC(=O)c1ccc(Nc2c(-c3ccc(Cl)cc3)c(=O)c2=O)cc1	2.1	-6.6	-0.1	0.4
CC(C)c1ccc2oc(-c3ccc(Cl)c(NC(=O)Cc4ccccc4)c3)nc2c1	-4.3	60.9*	0.0	0.2
COc1ccccc1C(=O)NC(=O)CSc1cccc[n+]1[O-]	-12.4	4.1	0.1	-0.6
CCOC(=O)c1c(NC(=O)c2cc(-c3cccs3)on2)sc(C)c1C	-8.2	-1.6	2.8*	1.4
CC1CN(CC(=O)NCc2nc(-c3ccccc3)n[nH]2)Cc2ccccc2O1 (stereo unspecified)	1.4	6.0	-0.2	-0.1
COc1cc(N=C(C)N(C)CCNS(=O)(=O)c2ccc([N+](=O)[O-])cc2)cc(OC)c1	-5.5	1.4	-0.2	0.7
SMILES	MITF inh	TEAD-YAP inh	FBW7 act	GPR151 ag
O=C(Nc1ccc(Br)cc1F)c1ccc(Cl)c([N+](=O)[O-])c1	17.6	-12.4	0.2	-1.2
CCCc1oc2c(cc(NS(=O)(=O)c3ccc(F)cc3)c3ccccc32)c1C(=O)OCC	15.0	4.3	0.2	-1.0
COc1cncc(-c2cnc3c(Nc4cc(OC)c(OC)c(OC)c4)nccn23)c1	28.1	57.2*	0.1	1.0
COc1ccc(/C=N/Nc2ncnc3nc[nH]c23)cc1	10.8	58.1*	-0.1	-2.0
CC(NC(=O)C(C)N(c1ccc(Cl)cc1)S(C)(=O)=O)c1ccccc1 (stereo unspecified)	15.5	1.9	0.3	-2.3
COc1ccc2cc3[n+](cc2c1OC)CCc1cc2c(cc1-3)OCO2	2.4	56.1*!	-0.2	0.0
CCc1ccc(C(=O)Nc2ccc(Br)cn2)cc1	10.7	38.1*	0.2	-3.9
CCCOc1ccc(C(Nc2ccccn2)c2ccc3cccnc3c2O)cc1 (stereo unspecified)	18.6	21.0	0.0	-1.9
CCCNc1nc(Nc2nccc3ccccc23)nc2c1ncn2-c1ccsc1	8.8	64.9*	-0.2	0.2
Cc1cc(/C=N/Nc2nc3ccccc3s2)c(C)n1C1CC1	15.6	57.4*	-0.1	-0.7
CCOC(=O)C1CCN(c2c(Nc3cccc(SC)c3)c(=O)c2=O)CC1	0.6	55.4*	0.0	-0.2
